13 compounds from PubChem BioAssay can be followed below.

The structures appear in SMILES notation. Unmarked numbers belong to inactive results. The source made the active and inactive calls.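 Rule for the calls: active = thallium flux through the channel raised or lowered by more than 3 SD from vehicle-only wells, actives on both sides; inactive = the rest.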

What all share (test): BK channel mutant inhibitors and activators – cell-based, U2OS BacMam, thallium flux, beta subunits, selectivity assay, profiling panel (AID 1259406);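 note: initial slope of Thallos dye fluorescence rise after thallium is added; log ratio against the mean of 0.3% DMSO vehicle wells on the same plate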
The subject of experiment [1] is F380Y. Particulars: U2OS BacMam BK variants, at 30 µM.
For experiment [2], the system named is F380Y/beta1. Particulars: U2OS BacMam BK variants, at 30 µM.
For experiment [3], the system named is F380Y/beta2Delta. To be noted: U2OS BacMam BK variants, at 30 µM.
In experiment [4] the test system is F380Y/beta4. To be noted: U2OS BacMam BK variants, at 30 µM.
Experiment [5] concerns the target Calcium-activated potassium channel subunit alpha-1 (Homo sapiens) + Leucine-rich repeat-containing protein 26 (Homo sapiens) (UniProt Q12791+Q2I0M4). Particulars: U2OS BacMam BK variants, F380Y/Slo1WT/gamma1, at 30 µM.
In experiment [6] the test system is R275C. To be noted: U2OS BacMam BK variants, at 30 µM.
Experiment [7] concerns R275C/beta1. To be noted: U2OS BacMam BK variants, at 30 µM.
The subject of experiment [8] is R275C/beta2Delta. To be noted: U2OS BacMam BK variants, at 30 µM.
The subject of experiment [9] is R275C/beta4. To be noted: U2OS BacMam BK variants, at 30 µM.
Experiment [10] concerns R275C/Slo1WT/beta2. To be noted: U2OS BacMam BK variants, at 30 µM.

Sequence of Calcium-activated potassium channel subunit alpha-1 (Homo sapiens) + Leucine-rich repeat-containing protein 26 (Homo sapiens) (Q2I0M4 whole entry, looked up, one chain of several): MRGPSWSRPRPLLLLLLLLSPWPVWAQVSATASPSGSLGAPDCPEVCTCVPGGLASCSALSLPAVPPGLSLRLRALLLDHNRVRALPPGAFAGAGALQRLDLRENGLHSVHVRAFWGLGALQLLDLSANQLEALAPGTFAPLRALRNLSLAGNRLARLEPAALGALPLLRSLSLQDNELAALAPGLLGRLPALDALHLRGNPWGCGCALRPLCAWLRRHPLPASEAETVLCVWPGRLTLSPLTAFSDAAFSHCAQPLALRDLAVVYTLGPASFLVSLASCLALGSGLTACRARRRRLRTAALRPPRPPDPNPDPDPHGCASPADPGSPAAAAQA

For `Cc1nn(S(=O)(=O)c2ccccc2)c(C)c1Oc1ccc(Cl)cc1`, the log fold change Tl+ flux is -0.154 (active) in experiment [1]; -0.178 (active) in experiment [2]; -0.15 (active) in [3]; -0.668 (active) in experiment [4]; -0.342 (active) in experiment [5]; -0.199 (active) in [6]. Besides, the log fold change Tl+ flux in experiment [7] was -0.214 (active); in experiment [8], -0.0399; in experiment [9] it was -0.114 (active); in [10] it was -0.0715.

Regarding `CC(=O)C1=C(C)Nc2ccccc2S1`, the log fold change Tl+ flux was 0.0144 in experiment [1]; -0.00709 in experiment [2]; -0.0326 in [3]; -0.00774 in [4]; -0.000563 in experiment [5]; 0.0464 in experiment [6]. For the same compound, the log fold change Tl+ flux in [7] was -0.0243; in [8], -0.0168; in experiment [9], -0.00794; in experiment [10], 0.0465.

As for `COc1ccc(Cl)cc1N1C(=O)C=C(c2ccccc2)C1=O`, the log fold change Tl+ flux was 0.0164 in experiment [1]; 0.00407 in [2]; -0.00673 in [3]; -0.00456 in [4]; 0.00342 in experiment [5]; -0.0171 in [6]. Further, the log fold change Tl+ flux in experiment [7] is 0.056; in experiment [8], 0.00976; in [9], 0.0143; in [10] it was -0.0335.

Consider `COc1cccc(N2CC(=O)N(NC(=O)NC3CCCCC3)CC2=O)c1`, for which the log fold change Tl+ flux in [1] was -0.0108; in experiment [2], -0.0266; in experiment [3], -0.0355; in [4], -0.0285; in experiment [5], 0.0234; in experiment [6], 0.0133. Besides, the log fold change Tl+ flux in experiment [7] was -0.0377; in [8], -0.0493; in experiment [9], -0.00116; in [10], -0.0113.

`FC(F)(F)c1ccc(-c2csc(C3(c4ccc(Cl)cc4Cl)CC3)n2)cc1`: the log fold change Tl+ flux in experiment [1] was -0.0289; in experiment [2], 0.000911; in experiment [3], 0.0443; in [4], -0.0216; in [5], 0.0176; in experiment [6], -0.00802. Besides, the log fold change Tl+ flux was 0.0119 in experiment [7], -0.00666 in experiment [8], 0.0455 in experiment [9] and -0.0337 in experiment [10].

On to `C=CCNC(SC)=C(C#N)C(N)=O`, for which the log fold change Tl+ flux in experiment [1] was -0.000365; in experiment [2], -0.02; in experiment [3], 0.0377; in experiment [4], -0.0612; in [5], 0.0338; in experiment [6] it was -0.0174. Also, the log fold change Tl+ flux in experiment [7] is -0.038; in experiment [8], 0.00669; in experiment [9], -0.0131; in [10] it was -0.00229.

For `O=C(Nc1ccccc1)OCc1cc(-c2ccccc2)c(C(F)(F)F)s1`, the log fold change Tl+ flux is -0.0321 in experiment [1]; -0.0201 in experiment [2]; -0.0141 in [3]; -0.21 (active) in [4]; -0.173 (active) in experiment [5]; -0.0877 (active) in experiment [6]. Besides, the log fold change Tl+ flux is -0.141 (active) in experiment [7], 0.0124 in [8], -0.0566 in [9] and -0.0586 in [10].

For the compound `CCOC(=O)c1nn(-c2ccc(C(C)(C)C)cc2)c(=O)c(C#N)c1C`, the log fold change Tl+ flux in [1] is -0.364 (active); in [2], -0.189 (active); in experiment [3], -0.281 (active); in experiment [4], -0.097 (active); in [5], -0.15 (active); in experiment [6] it was -0.52 (active). Besides, the log fold change Tl+ flux in [7] is -0.383 (active); in experiment [8], -0.219 (active); in experiment [9], -0.26 (active); in experiment [10] it was -0.0278.

For `C1=CC=CC(C2C=CC=CC=C2)C=C1`, the log fold change Tl+ flux is 0.0519 in [1]; 0.0343 in experiment [2]; -0.0453 in [3]; 0.0315 in experiment [4]; -0.0568 in [5]; -0.00176 in [6]. The log fold change Tl+ flux in experiment [7] is -0.00852; in experiment [8], -0.000831; in experiment [9], 0.0377; in [10], -0.0164.

On to `Cc1oc(S(=O)(=O)N2CCOCC2)cc1C(=O)Nc1ccc(F)cc1`, for which the log fold change Tl+ flux in experiment [1] was 0.119 (active); in [2] it was -0.00781; in experiment [3], -0.0147; in [4] it was -0.000333; in [5], 0.0253; in experiment [6], 0.0114. Further, the log fold change Tl+ flux was 0.0125 in [7], 0.00085 in experiment [8], 0.00598 in [9] and -0.0174 in experiment [10].

With `CN(C)c1ccc(C=NNC(N)=S)c(Cl)c1`, the log fold change Tl+ flux in experiment [1] was 0.178 (active); in experiment [2], 0.329 (active); in experiment [3], 0.177 (active); in experiment [4], 0.174 (active); in experiment [5], -0.221 (active); in experiment [6] it was -0.509 (active). Further, the log fold change Tl+ flux was -0.285 (active) in experiment [7], -0.0612 in experiment [8], -0.244 (active) in experiment [9] and -0.154 (active) in experiment [10].

Regarding `N#Cc1ccc(NCCc2ccccn2)c([N+](=O)[O-])c1`, the log fold change Tl+ flux in experiment [1] is 0.00452; in [2], -0.0335; in experiment [3] it was -0.0123; in experiment [4], -0.0514; in [5], -0.00295; in experiment [6], -0.00307. Besides, the log fold change Tl+ flux in [7] is -0.0352; in [8], -0.049; in [9], 0.0115; in [10], 0.0168.

In the case of `Fc1cccc(Cl)c1CSc1nccn1-c1cccnc1`, the log fold change Tl+ flux in experiment [1] is 0.00886; in experiment [2] it was 0.00855; in [3], 0.00345; in [4], 0.0175; in experiment [5] it was 0.00834; in experiment [6], 0.0131. Further, the log fold change Tl+ flux in [7] was 0.0289; in experiment [8], 0.0125; in experiment [9], 0.0207; in experiment [10], 0.0418.
